Only some compounds are listed: those with a hit (about 1.2% of all), similar ones and a draw of the others.
GC-B act – GC-B (human) receptor activation; activation, % at 10 µM; HEK293-GC-B cells, CNP EC30, cGMP TR-FRET; 0% at EC30 CNP, 100% saturating CNP; 370,000 tested, 0.11% active;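 active means activation at 10 µM reaching about 35% in either raw or pattern-adjusted values, limit read from the data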
PLCb3 inh – inhibitors of human phospholipase C beta3; Q01970; Purified PLC-beta3, fluorogenic substrate, fluorescence; inhibition, % at 12.2 µM; 370,000 tested, 0.18% active; AID 720704;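 further: 0% = median of compound wells on plate and 100% = full blocker control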
NPR1 activator – GC-A (human) enzyme activation; AID 1671463; activation, % at 10 µM; 370,000 tested, 0.14% active; HEK293 GC-A cells, cGMP TR-FRET, EC30 ANP; 0% at EC30 ANP, 100% saturating ANP; in the data active means activation above about 40%
PLCg1 inh – blocks human PLC-gamma1 enzyme activity | 370,000 tested, 0.84% active | AID 720700 | inhibition, % at 12.2 µM | purified PLC-gamma1, fluorogenic substrate, fluorescence; in the data active means inhibition above about 9.5%
PLCgamma1 ctr – counter-screen for PLC-beta3 inhibitors: inhibitors of human PLC-gamma1; purified PLC-gamma1, fluorogenic substrate, fluorescence; AID 743258; inhibition, % at 12.3 µM; 3,300 tested, 3.1% active; shares compounds with PLCg1 inh; in the data active means inhibition above about 9.5%
PLCb3 confirm – confirmation of human PLC-beta3 inhibitors. inhibition, % at 12.3 µM. shares compounds with PLCg1 inh. 3,300 tested, 1% active. purified PLC-beta3, fluorogenic substrate fluorescence. AID 743261
* marks the source's active call; other numbers are inactive results; . = no result shown. Unless noted, no stated cut-off is given here; in the data, active means inhibition above about 11%; inactive means the rest.

SMILES	GC-B act	PLCb3 inh	NPR1 activator	PLCg1 inh	PLCgamma1 ctr	PLCb3 confirm
O=C1CN=C(c2ccccc2)c2ccccc2N1Cc1ccc(C(F)(F)F)cc1	-15	1	-25	-1	.	.
C=C1[C@H]2CC[C@H]3[C@]4(C)C[C@H](O[C@@H]5OC(CO)[C@@H](OSOOO)[C@H](OS(=O)(=O)O)[C@H]5OC(=O)CC(C)C)C[C@@H](C(=O)O)[C@H]4CC[C@]3(C2)[C@H]1O (some centres undefined)	6	12*	3	3	2	2
O=[N+]([O-])c1ccc(C(c2ccc([N+](=O)[O-])cc2)c2ccc([N+](=O)[O-])cc2)cc1	1	3	-11	3	.	.
Cc1cccc(OCC(=O)N2CCN(Cc3ccncc3)CC2)c1	-4	4	-1	13*	-3	-2
CCOc1ccc(CN2CCN(C(=O)Cc3ccccc3)CC2)cc1	0	-4	2	0	.	.
Cn1cnc([N+](=O)[O-])c1Sc1ccc([N+](=O)[O-])cc1	3	11*	0	9	0	5
COC(=O)C1=C(c2cccc(OCc3ccccc3)c2)C[C@@H]2CC[C@H]1N2C(=O)NC1CCN(Cc2ccccc2)CC1	-2	2	-4	12*	1	4
Cc1cccc(OCC(=O)N2CCN(Cc3ccc4c(c3)OCO4)CC2)c1	4	2	2	1	.	.
COC(=O)C1=C(c2ccccc2OCc2ccccc2)C[C@@H]2CC[C@H]1N2C(=O)NC1CCN(Cc2ccccc2)CC1	-6	7	-4	7	.	.
COC(=O)C1=C(c2c(C)noc2C)C[C@@H]2CC[C@H]1N2C(=O)N1CCC(O)(c2ccc(Cl)cc2)CC1	-1	0	3	-3	.	.
CCC(=NCC1CCCO1)c1c(O)n(-c2ccccc2)c(=O)[nH]c1=O (centres undefined)	10	2	5	1	.	.
Cc1oc(-c2ccccc2Cl)nc1CN1C(=O)CN=C(c2ccccc2)c2ccccc21	-20	11*	-23	9.6*	-6	-6
